These entries were drawn from the full list.
aSyn 5UTR act: Activators via SNCA 5'UTR binding, MLPCN | 300,000 compounds, 7.1% hits | alpha-synuclein 5'UTR reporter, activators screen | activity score, % (tested at 7.5 µM), hits read low; in the data active means activity score below about -60%
Numbers stand for hits; 0 = inactive.

SMILES	aSyn 5UTR act
CCCc1ccc(OCc2ccc(C(=O)N3CCSCC3)o2)cc1	-148
COc1nc(Nc2nc3ccccc3c(=O)[nH]2)nc2ccc(C)cc12	0
Oc1ccc(COCc2ccccc2)c2cccnc12	0
Cc1nn(Cc2c(F)c(F)c(F)c(F)c2F)c(C)c1NC(=O)c1cccc(COc2ccccc2Cl)c1	-97
Cc1cccc(C)c1NC(=O)c1c[nH]c2ccccc12	-120
O=C(CCSc1ccccc1)N1CCN(c2ccccc2)CC1	-137
CCC(C)c1ccc2oc(-c3ccc(NC(=O)Cn4cnc5c(=O)n(C)c(=O)n(C)c54)cc3)nc2c1 (stereo unspecified)	-114
O=C(COC(=O)c1ccccc1NC(=O)c1ccco1)NCCC1=CCCCC1	-92
CN(C)c1ccc(-c2ccccc2)nn1	-148
O=C(CSC(=S)N1CCSCC1)c1ccccc1	-94
CCCOc1ccc(/C=N/Nc2ccccc2[N+](=O)[O-])c(OCCC)c1	-133
CCN1CCN(Cc2ccc(NC(=O)c3ccc(C)c(NC(=O)N4CCNC4=O)c3)cc2C(F)(F)F)CC1	0
Cc1cccc(NC(=O)CSc2nnc(-c3n[nH]c4ccccc34)o2)c1	-180
N=c1scc(-c2ccccc2)n1/N=C/c1ccco1	-220
COc1ccccc1C(=O)NNC(=O)c1cccc(Cl)c1	-65.9
Cc1nc2cc(Nc3nnc(-c4ccccc4)c4ccccc34)ccc2n1C	-109.6
C/C(=N\Nc1ccc([N+](=O)[O-])cc1)c1ccc(O)cc1	-217
O=C(N/N=C/c1ccc(OC(=O)c2cccs2)cc1)c1ccccn1	-98
O=C(COc1ccccc1Br)NCc1ccccn1	-71
Cc1nc(NC(=O)CCc2ccccc2)ccc1Br	-145
Cc1ccc(C2=NN(S(C)(=O)=O)C(c3ccc4c(c3)OCO4)C2)cc1 (stereo unspecified)	-265
COc1ccccc1C(=O)Nc1cc2ccccc2oc1=O	-172.2
Cn1c(C(=O)NC2CCCCC2)cc2sccc21	-147.4
O=C(Cc1ccccc1[N+](=O)[O-])NCc1ccccc1Cl	-147.0
Cc1ccc(OCCNC(=O)c2ccc3c(c2)OCO3)cc1	-61.6
SMILES	aSyn 5UTR act
S=C(NCCc1ccccc1)NCCc1ccccc1	-215
O=C(NCc1ccncc1)Nc1ccc2c(c1)OCO2	-64.3
C/C(CC(=O)NCc1ccccc1Cl)=N/NC(=O)c1ccccn1	-116
N#Cc1c(NC(=O)c2ccco2)sc2c1CCC2	-132.8
COc1ccccc1/C=C/C(=O)N1CCC(c2ccccc2)C1 (stereo unspecified)	-177
CC(C)(C)c1ccc(C(=O)Nc2ccc(C=C(C#N)C#N)cc2)cc1	-175.4
N#Cc1cn(-c2ccccc2)nc1-c1ccco1	-147
Cn1nccc1C(=O)Nc1sc2c(c1C(N)=O)CCCC2	-126
O=C(Nc1ccc2c(c1)OCCO2)c1cc2sccc2n1Cc1ccc(F)cc1	-110
CCOC(=O)c1ccc(NC(=O)c2cc3ccccc3o2)cc1	-151.9
COc1cccc(C(=O)Nc2cccc(OC(C)=O)c2)c1	-90
Cc1ccc(CNC(=O)Cc2ccc(-c3ccccc3)cc2)cc1	0
Cc1cc(C(=O)N/N=C/c2c(C)nn(-c3ccccc3)c2C)c(C)o1	-69
COc1ccc(Sc2cnn(-c3ccccc3)c(=O)c2Cl)cc1	-73
COc1ccc2nc(NC(=O)CSc3nnc(-c4ccoc4C)n3C)sc2c1	-134
Cc1ccc(C(=O)C[n+]2ccc(Cc3ccccc3)cc2)cc1	0
CCN(C(=O)c1ccco1)c1nnc(-c2ccc(OC)cc2)s1	-135.4
CCc1sc(C(=O)Nc2nc(C)cs2)cc1C	-81.9
O=C(c1ccc(COc2ccc(Cl)cc2)cc1)N1CCCCC1	-85
COc1cccc(/C=N/Nc2nc(C)cc(=O)[nH]2)c1OC	-79
O=C(CCCc1ccccc1)NC12CC3CC(CC(C3)C1)C2	-151
C/C(=N\Nc1nc2ccccc2[nH]1)c1ccc(N2CCOCC2)cc1	-163
O=c1c2ccccc2nc(SCc2nc3ccccc3s2)n1CCCO	-182
CCc1ccc(/C=N/NC(=O)c2cc(-c3ccncc3)nc3ccccc23)s1	0
N/C(=N\OC(=O)Cc1ccc(Cl)cc1)c1ccccn1	-154
SMILES	aSyn 5UTR act
COc1cccc(C(=O)NCCS(=O)(=O)NCCc2ccccc2)c1	-75
Cc1ccc(S(=O)(=O)CC(=O)c2ccc3c(c2)OCCO3)cc1	-70
Cc1ccc(-c2csc(NC(=O)c3ccc(F)cc3)c2C(=O)O)cc1	-105
COc1ccc(C(=O)Cc2ccc3c(c2)OCO3)c(O)c1	-107
O=C(c1cc2cc(Cl)ccc2[nH]1)N1CCCCC1	-85
Cc1cc(C(=O)N/N=C/c2cc(Br)ccc2OC(=O)c2ccc(Br)cc2)n[nH]1	0
COc1ccc(NC(=O)C/C(C)=N/NC(=O)c2cccs2)c([N+](=O)[O-])c1	-111.0
COc1ccccc1NC(=O)/C=C\c1ccco1	-84
Cc1ccc2nc(NC(=O)[C@H](C)N3C(=O)C4CC=CCC4C3=O)sc2c1 (stereo partly specified)	0
Cc1cc(NC(=O)COc2ccc(C)c(C)c2)no1	-61.7
CCSc1nc(N)c2c3c(sc2n1)CCC3	-89
Cc1ccc(C(=O)Cn2nnc3ccccc32)cc1	-161
CCOC(=O)N1CCN(S(=O)(=O)c2ccc(C(=O)NNc3nc4c(C)cc(C)cc4s3)cc2)CC1	0
Cc1ccc2cc3cc(C(=O)N4CCCCC4C)oc3nc2c1 (stereo unspecified)	-200

Screens: PubChem BioAssay, Broad Institute
